For 10 molecules, inhibition results are on record in PubChem BioAssay AID493011 (Sanford-Burnham Center for Chemical Genomics, 2011).

SMILES strings stand for the structures. The campaign covered roughly 330,000 compounds. About 1,400 (0.42%) were called active.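 Rule for the calls: active = at least 40% inhibition at 20 µM here, with at most 30% in a related deaminase screen; inactive = the rest.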 This excerpt belongs to a sample that is enriched for actives.

DNA dC->dU-editing enzyme APOBEC-3A (Homo sapiens), sequence (P31941 whole entry, looked up): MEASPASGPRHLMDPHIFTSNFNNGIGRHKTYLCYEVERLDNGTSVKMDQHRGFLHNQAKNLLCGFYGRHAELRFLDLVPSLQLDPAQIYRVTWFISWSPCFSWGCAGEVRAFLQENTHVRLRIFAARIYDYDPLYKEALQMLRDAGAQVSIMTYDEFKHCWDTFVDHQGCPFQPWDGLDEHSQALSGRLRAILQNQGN

The test addresses DNA dC->dU-editing enzyme APOBEC-3A (Homo sapiens) (UniProt P31941). In words: blockers of A3A cytidine deamination on DNA – biochemical, FAM/TAMRA oligo cleavage fluorescence, selectivity assay for APOBEC3G inhibitor project, primary screen (AID 493011).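 Note: plate controls were A3A with DMSO for no effect and wells lacking A3A enzyme for full effect.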 The conditions noted are these: recombinant A3A, FAM/TAMRA ssDNA deamination fluorescence; at 20 µM; active compounds read high.
On to `O=C(O)CCn1cc(C=C2C(=O)NC(=S)NC2=O)c(-c2cccc(Br)c2)n1`, for which the inhibition (usually the drop in the measured response relative to a control, in per cent) is 40.8% (active).
`CC[N+]1(C)CCCC(OC(=O)C(O)(c2ccccc2)c2ccccc2)C1` (stereo not given): the inhibition was -0.37% (inactive).
On to `CC(=C1C(=O)c2ccccc2C1=O)N1CCN(CCN=Cc2c(O)n(C)c(=O)n(C)c2=O)CC1`, for which the inhibition is 1.68% (inactive).
`CNC(=O)O/N=C(\N)Cc1csc2ccccc12`: the inhibition was 1.51% (inactive).
Turning to `CCN(CC)CCOC(=O)c1cc2cc(COC)ccc2o1`, the inhibition is 75.9% (active).
With `CN(C)c1nc(N(C)C)nc(N(C#N)CCCl)n1`, the inhibition is -2.95% (inactive).
The value for `O=C(c1cc(S(=O)(=O)N2CCOCC2)ccc1F)N1CCC2(CC1)OCCO2` was 4.32% (inactive); that for `COc1cc(OC)cc(C2(C#N)CCN(C)CC2)c1` was 3.94% (inactive); that for `CC(=NC1CCN(Cc2ccccc2)CC1)c1c(O)n(C)c(=O)n(C)c1=O` was 1.55% (inactive).
As for `COC(=O)C1=C(c2cccc(OCc3ccccc3)c2)C[C@@H]2CC[C@H]1N2C(=O)NNCc1ccccc1`, the inhibition was -3.97% (inactive).
